# Experimental data taken from paper PMC7862700, “An all-to-all approach to the identification of sequence-specific readers for epigenetic DNA modifications on cytosine”.
# Columns and labels:
# Experiment in all cases: DAPPL (digital affinity profiling via proximity ligation, sequencing); 10 mM Tris-HCl pH 7.5, 50 mM NaCl, 1 mM DTT, 4% glycerol, room temperature, 30 min; GST-TFs on glutathione beads, 16-mer random dsDNA library, 0.1% formaldehyde crosslink after washing; high values mean tight binding
# FLI1 = target: T1, FLI1 (Homo sapiens, UniProt Q01543 1-452); conditions: protein: recombinant; tags: N-terminal GST; dsDNA, one strand shown
# T1 sequence: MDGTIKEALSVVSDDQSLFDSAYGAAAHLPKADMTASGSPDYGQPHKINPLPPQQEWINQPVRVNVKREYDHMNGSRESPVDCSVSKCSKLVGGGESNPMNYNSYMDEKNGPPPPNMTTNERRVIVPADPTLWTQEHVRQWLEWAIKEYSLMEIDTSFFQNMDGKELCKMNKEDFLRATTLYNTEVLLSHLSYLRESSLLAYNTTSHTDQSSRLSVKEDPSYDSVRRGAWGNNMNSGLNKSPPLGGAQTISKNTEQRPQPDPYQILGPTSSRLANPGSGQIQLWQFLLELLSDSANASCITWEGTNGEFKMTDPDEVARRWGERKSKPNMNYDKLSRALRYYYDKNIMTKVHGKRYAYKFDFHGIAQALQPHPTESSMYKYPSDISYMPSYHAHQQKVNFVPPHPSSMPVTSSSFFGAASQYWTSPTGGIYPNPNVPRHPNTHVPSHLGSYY
# Outline: (§1)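 In yeast, human transcription factors were expressed with a GST fusion, then pulled down on glutathione beads and given DNA barcodes. Pooled with a tag-only sample, they were exposed to 200 nmole of a 16-mer random double-stranded DNA library (Tris/NaCl/DTT/glycerol buffer, room temperature, 30 min), washed, crosslinked with 0.1% formaldehyde, proximity-ligated using BsaI/T4 ligase for 1 h at 37 °C, PCR-amplified and read on an Illumina NextSeq500. Each hexamer's frequency of reads for a factor, divided by the matching frequency for the tag-only sample, gives the binding signal.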
# ELK1 = target: T2, ELK1 (Homo sapiens, UniProt P19419 1-428); conditions: protein: recombinant; tags: N-terminal GST; dsDNA, one strand shown
# T2 sequence: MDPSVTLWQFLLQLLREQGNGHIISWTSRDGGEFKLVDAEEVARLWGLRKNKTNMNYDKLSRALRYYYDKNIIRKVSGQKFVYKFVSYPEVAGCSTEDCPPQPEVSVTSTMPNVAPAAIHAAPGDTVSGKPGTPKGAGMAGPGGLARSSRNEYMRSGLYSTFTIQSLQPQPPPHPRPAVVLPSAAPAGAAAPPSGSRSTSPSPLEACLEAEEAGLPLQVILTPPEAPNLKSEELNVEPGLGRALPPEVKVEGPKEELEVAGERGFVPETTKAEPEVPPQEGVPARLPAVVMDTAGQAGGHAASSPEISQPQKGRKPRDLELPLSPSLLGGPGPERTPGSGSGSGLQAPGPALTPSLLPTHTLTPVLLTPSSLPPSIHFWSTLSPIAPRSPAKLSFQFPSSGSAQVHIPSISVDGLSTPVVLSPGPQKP
# Outline: as §1
# GABPA = target: T3, GABPA (Homo sapiens, UniProt Q06546 1-454); conditions: protein: recombinant; tags: N-terminal GST; dsDNA, one strand shown
# T3 sequence: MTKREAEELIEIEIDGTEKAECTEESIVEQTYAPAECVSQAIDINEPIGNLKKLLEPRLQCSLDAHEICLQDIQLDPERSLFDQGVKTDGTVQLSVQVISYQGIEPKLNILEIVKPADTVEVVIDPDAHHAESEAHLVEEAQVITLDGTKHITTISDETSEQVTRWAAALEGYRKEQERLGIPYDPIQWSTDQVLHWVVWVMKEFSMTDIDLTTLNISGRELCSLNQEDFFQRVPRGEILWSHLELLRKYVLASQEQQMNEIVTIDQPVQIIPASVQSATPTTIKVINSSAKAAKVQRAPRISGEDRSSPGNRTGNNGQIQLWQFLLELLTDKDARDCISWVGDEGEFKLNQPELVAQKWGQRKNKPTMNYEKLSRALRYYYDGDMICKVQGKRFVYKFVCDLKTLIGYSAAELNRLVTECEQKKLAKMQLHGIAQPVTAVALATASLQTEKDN
# Outline: as §1
# ERG = target: T4, ERG (Homo sapiens, UniProt P11308 1-479); conditions: protein: recombinant; tags: N-terminal GST; dsDNA, one strand shown
# T4 sequence: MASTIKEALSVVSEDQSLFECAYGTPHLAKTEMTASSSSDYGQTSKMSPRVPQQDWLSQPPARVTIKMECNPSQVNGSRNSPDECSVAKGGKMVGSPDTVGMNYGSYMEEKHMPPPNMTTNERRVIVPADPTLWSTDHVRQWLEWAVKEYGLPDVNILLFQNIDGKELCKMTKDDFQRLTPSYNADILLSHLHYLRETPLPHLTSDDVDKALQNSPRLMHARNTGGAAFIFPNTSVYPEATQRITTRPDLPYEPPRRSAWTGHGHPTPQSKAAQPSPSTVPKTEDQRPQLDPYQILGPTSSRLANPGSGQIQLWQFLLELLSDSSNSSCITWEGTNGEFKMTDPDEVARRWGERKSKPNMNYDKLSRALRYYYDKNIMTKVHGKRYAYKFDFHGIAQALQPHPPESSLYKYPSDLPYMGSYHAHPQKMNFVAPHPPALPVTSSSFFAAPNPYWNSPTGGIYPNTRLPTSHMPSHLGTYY
# Outline: as §1
# ELF1 = ELF1 (Homo sapiens, UniProt P32519 1-619); conditions: protein: recombinant; tags: N-terminal GST; dsDNA, one strand shown
# Outline: as §1
# EHF = target: T5, EHF (Homo sapiens, UniProt Q9NZC4 1-300); conditions: protein: recombinant; tags: N-terminal GST; dsDNA, one strand shown
# T5 sequence: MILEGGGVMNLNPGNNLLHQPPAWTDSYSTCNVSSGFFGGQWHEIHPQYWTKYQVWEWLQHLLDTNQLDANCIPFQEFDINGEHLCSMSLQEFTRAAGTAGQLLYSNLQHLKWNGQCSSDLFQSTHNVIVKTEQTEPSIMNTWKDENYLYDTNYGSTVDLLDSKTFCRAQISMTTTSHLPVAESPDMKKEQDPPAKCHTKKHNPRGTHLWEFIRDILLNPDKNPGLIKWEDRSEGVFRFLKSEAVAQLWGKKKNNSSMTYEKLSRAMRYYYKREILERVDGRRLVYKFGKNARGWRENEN
# Outline: as §1
# SPI1 = SPI1 (Homo sapiens, UniProt P17947 1-270); conditions: protein: recombinant; tags: N-terminal GST; dsDNA, one strand shown
# Outline: as §1
# SPIB = SPIB (Homo sapiens, UniProt Q01892 1-262); conditions: protein: recombinant; tags: N-terminal GST; dsDNA, one strand shown
# Outline: as §1
# ELK3 = target: T6, ELK3 (Homo sapiens, UniProt P41970 1-407); conditions: protein: recombinant; tags: N-terminal GST; dsDNA, one strand shown
# T6 sequence: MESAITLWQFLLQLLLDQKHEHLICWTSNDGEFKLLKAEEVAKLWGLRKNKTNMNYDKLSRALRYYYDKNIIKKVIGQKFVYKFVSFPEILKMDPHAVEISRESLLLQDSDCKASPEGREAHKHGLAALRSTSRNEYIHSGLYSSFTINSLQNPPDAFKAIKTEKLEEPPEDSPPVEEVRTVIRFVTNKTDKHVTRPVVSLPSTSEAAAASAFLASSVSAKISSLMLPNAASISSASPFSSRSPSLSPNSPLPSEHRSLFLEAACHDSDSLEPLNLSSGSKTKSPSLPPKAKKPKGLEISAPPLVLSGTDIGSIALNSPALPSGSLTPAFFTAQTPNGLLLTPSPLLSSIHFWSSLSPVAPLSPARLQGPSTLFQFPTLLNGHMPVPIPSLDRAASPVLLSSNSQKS
# Outline: as §1
# FEV = target: T7, FEV (Homo sapiens, UniProt Q99581 1-238); conditions: protein: recombinant; tags: N-terminal GST; dsDNA, one strand shown
# T7 sequence: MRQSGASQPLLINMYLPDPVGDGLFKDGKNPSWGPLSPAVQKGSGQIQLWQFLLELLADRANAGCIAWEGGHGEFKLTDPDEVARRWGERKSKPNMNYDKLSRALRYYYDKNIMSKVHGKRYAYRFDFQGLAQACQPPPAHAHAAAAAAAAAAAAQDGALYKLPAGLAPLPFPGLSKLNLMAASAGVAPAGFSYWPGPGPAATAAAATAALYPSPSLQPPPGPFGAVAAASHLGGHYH
# Outline: as §1
# ETV5 = ETV5 (Homo sapiens, UniProt P41161 1-510); conditions: protein: recombinant; tags: N-terminal GST; dsDNA, one strand shown
# Outline: as §1
# HSF1 = HSF1 (Homo sapiens, UniProt Q00613 1-529); conditions: protein: recombinant; tags: N-terminal GST; chain copies: 3; dsDNA, one strand shown
# Outline: as §1
# SPIC = target: T8, SPIC (Homo sapiens, UniProt Q8N5J4 1-248); conditions: protein: recombinant; tags: N-terminal GST; dsDNA, one strand shown
# T8 sequence: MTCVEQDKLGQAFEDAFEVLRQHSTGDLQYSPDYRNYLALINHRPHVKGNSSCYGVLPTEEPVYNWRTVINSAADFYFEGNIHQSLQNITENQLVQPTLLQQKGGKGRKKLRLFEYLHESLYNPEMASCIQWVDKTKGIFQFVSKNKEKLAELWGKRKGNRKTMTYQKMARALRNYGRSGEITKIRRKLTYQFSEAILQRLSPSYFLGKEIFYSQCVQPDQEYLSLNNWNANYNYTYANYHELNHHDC
# Outline: as §1
# ELF4 = ELF4 (Homo sapiens, UniProt Q99607 1-663); conditions: protein: recombinant; tags: N-terminal GST; dsDNA, one strand shown
# Outline: as §1
# ELK4 = target: T9, ELK4 (Homo sapiens, UniProt P28324-2 1-405); conditions: protein: recombinant; tags: N-terminal GST; dsDNA, one strand shown
# T9 sequence: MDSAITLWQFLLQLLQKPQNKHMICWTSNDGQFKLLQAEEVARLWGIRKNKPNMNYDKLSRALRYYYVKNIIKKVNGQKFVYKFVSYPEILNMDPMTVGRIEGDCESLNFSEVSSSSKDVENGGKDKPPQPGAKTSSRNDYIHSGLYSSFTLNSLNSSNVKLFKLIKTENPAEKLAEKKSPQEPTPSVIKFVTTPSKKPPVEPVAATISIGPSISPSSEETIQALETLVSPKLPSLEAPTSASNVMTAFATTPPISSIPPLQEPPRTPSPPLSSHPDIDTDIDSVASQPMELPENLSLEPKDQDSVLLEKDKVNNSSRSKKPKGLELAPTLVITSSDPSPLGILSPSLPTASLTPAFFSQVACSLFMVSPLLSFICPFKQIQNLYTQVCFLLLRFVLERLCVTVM
# Outline: as §1
# ETV2 = target: T10, ETV2 (Homo sapiens, UniProt O00321 1-342); conditions: protein: recombinant; tags: N-terminal GST; dsDNA, one strand shown
# T10 sequence: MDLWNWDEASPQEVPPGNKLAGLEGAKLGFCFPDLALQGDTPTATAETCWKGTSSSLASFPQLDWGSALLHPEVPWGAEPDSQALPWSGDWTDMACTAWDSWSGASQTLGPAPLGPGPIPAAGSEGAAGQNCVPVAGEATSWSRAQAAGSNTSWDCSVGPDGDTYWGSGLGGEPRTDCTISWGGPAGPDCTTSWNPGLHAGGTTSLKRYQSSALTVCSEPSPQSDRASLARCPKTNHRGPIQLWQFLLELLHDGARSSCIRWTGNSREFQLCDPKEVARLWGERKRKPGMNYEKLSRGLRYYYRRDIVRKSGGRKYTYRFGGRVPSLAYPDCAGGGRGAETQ
# Outline: as §1
# ELF3 = target: T11, ELF3 (Homo sapiens, UniProt P78545 1-371); conditions: protein: recombinant; tags: N-terminal GST; dsDNA, one strand shown
# T11 sequence: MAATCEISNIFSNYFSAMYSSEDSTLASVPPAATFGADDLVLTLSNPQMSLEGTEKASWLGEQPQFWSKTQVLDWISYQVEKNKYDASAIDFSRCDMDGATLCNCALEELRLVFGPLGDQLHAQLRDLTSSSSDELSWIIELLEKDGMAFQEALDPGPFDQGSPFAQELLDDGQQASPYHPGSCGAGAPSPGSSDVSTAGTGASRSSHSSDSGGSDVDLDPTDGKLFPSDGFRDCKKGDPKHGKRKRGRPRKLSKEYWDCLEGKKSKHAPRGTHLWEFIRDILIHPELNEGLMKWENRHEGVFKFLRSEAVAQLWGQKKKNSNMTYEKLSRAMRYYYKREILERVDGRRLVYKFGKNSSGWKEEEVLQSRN
# Outline: as §1
# CRX = CRX (Homo sapiens, UniProt O43186 1-299); conditions: protein: recombinant; tags: N-terminal GST; dsDNA, one strand shown
# Outline: as §1
# ETV1 = ETV1 (Homo sapiens, UniProt P50549 1-477); conditions: protein: recombinant; tags: N-terminal GST; dsDNA, one strand shown
# Outline: as §1
# ETV5, sequence (P41161 whole entry): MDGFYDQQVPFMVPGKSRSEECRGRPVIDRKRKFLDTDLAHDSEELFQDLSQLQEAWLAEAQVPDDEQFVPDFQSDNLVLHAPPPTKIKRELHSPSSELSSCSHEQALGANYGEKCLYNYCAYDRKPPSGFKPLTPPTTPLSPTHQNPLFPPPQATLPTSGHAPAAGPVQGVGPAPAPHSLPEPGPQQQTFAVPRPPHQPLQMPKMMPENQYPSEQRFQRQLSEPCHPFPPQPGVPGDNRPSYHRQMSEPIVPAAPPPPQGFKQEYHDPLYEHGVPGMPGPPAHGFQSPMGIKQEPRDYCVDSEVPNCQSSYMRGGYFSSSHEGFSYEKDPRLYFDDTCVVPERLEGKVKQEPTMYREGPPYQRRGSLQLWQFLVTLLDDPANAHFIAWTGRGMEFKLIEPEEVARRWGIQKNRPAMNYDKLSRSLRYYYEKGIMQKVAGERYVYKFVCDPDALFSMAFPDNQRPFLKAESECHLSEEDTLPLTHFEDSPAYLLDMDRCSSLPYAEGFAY
# SPIB, sequence (Q01892 whole entry): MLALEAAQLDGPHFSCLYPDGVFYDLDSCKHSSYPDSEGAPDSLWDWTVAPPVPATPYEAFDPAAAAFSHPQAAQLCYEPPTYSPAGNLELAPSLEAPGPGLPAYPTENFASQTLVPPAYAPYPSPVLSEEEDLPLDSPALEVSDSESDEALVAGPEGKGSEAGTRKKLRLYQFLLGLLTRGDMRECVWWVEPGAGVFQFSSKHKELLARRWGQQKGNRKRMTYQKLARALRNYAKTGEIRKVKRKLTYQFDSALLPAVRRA
# HSF1, sequence (Q00613 whole entry): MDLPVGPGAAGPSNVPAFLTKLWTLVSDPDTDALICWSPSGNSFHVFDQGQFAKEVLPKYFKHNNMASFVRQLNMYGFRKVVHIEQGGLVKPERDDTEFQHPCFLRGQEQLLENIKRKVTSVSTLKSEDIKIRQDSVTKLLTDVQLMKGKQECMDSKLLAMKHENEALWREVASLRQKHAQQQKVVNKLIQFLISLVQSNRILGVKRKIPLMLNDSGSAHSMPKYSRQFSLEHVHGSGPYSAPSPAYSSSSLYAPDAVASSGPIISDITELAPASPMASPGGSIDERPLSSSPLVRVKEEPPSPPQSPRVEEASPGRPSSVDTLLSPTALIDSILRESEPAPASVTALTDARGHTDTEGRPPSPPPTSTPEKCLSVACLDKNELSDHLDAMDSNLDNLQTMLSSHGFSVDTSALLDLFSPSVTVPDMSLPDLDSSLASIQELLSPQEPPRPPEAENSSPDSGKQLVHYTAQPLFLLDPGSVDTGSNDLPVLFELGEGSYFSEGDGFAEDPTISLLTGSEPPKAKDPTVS
# ELF1, sequence (P32519 whole entry): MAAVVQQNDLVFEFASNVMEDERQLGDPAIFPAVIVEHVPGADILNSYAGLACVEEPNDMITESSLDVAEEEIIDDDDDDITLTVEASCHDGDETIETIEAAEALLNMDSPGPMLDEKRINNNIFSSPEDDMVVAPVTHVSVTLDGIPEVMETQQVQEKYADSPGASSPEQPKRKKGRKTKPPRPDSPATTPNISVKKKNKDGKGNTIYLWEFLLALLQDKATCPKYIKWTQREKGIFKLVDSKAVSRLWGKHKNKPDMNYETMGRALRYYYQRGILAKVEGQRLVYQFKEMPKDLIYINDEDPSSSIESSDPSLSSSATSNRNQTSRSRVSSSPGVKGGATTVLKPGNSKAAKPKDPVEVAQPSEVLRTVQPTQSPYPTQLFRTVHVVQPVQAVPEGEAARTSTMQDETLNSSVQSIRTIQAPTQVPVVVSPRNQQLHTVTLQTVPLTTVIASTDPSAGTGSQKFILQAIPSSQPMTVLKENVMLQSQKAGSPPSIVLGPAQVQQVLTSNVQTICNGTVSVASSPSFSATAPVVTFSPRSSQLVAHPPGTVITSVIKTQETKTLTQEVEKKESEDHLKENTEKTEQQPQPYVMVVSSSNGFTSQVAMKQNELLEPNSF
# CRX, sequence (O43186 whole entry): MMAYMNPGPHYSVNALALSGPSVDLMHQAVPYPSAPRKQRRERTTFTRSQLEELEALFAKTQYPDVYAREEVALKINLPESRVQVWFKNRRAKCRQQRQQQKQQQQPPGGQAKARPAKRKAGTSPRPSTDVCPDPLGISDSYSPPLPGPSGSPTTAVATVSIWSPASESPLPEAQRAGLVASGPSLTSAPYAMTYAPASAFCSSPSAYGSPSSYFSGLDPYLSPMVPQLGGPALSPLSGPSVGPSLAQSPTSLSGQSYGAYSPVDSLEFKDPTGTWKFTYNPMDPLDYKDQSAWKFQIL
# ELF4, sequence (Q99607 whole entry): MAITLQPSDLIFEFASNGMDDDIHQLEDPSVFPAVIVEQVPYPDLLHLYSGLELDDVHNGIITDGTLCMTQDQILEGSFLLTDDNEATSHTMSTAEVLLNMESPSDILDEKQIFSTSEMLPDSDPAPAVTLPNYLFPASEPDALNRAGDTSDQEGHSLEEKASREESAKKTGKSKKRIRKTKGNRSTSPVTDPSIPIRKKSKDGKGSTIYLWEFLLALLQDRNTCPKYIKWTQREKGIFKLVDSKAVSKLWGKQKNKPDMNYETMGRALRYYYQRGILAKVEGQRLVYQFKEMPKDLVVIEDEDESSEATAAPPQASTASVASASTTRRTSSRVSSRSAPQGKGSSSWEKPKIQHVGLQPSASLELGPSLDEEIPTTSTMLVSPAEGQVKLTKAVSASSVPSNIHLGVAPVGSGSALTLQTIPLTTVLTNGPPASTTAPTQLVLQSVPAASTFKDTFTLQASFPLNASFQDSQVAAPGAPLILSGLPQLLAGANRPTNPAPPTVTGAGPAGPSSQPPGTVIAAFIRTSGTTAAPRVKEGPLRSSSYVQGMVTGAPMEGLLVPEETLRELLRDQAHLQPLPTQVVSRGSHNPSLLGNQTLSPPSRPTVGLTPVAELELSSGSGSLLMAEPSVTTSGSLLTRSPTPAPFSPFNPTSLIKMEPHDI
# ETV1, sequence (P50549 whole entry): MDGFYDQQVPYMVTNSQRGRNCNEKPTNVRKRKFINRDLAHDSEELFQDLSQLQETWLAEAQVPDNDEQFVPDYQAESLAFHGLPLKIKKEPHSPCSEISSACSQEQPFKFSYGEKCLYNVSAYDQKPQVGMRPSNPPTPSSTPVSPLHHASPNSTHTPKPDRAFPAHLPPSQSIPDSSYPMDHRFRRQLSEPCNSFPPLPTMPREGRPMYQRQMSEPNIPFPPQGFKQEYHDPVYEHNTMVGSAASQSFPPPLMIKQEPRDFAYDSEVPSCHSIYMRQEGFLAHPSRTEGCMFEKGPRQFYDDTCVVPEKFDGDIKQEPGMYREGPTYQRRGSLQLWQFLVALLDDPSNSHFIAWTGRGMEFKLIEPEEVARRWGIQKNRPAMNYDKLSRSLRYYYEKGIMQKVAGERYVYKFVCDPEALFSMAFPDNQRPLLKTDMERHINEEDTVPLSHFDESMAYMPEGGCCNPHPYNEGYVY
sequence,measurement,setting,value
CCTACG,binding signal,FLI1,"1.34 fold enrichment (6-mer frequency, TF over GST control)"
same,binding signal,ELK1,"1.41 fold enrichment (6-mer frequency, TF over GST control)"
same,binding signal,GABPA,"1.39 fold enrichment (6-mer frequency, TF over GST control)"
same,binding signal,ERG,"1.33 fold enrichment (6-mer frequency, TF over GST control)"
same,binding signal,ELF1,"1.32 fold enrichment (6-mer frequency, TF over GST control)"
same,binding signal,EHF,"1.35 fold enrichment (6-mer frequency, TF over GST control)"
same,binding signal,SPI1,"1.25 fold enrichment (6-mer frequency, TF over GST control)"
same,binding signal,SPIB,"1.32 fold enrichment (6-mer frequency, TF over GST control)"
same,binding signal,ELK3,"1.68 fold enrichment (6-mer frequency, TF over GST control)"
same,binding signal,FEV,"1.48 fold enrichment (6-mer frequency, TF over GST control)"
same,binding signal,ETV5,"1.32 fold enrichment (6-mer frequency, TF over GST control)"
same,binding signal,HSF1,"1.21 fold enrichment (6-mer frequency, TF over GST control)"
same,binding signal,SPIC,"1.37 fold enrichment (6-mer frequency, TF over GST control)"
same,binding signal,ELF4,"1.37 fold enrichment (6-mer frequency, TF over GST control)"
same,binding signal,ELK4,"1.38 fold enrichment (6-mer frequency, TF over GST control)"
same,binding signal,ETV2,"1.44 fold enrichment (6-mer frequency, TF over GST control)"
same,binding signal,ELF3,"1.5 fold enrichment (6-mer frequency, TF over GST control)"
same,binding signal,CRX,"1.11 fold enrichment (6-mer frequency, TF over GST control)"
same,binding signal,ETV1,"1.47 fold enrichment (6-mer frequency, TF over GST control)"
